Twelve molecules from PubChem BioAssay can be followed below.

Experiment [1] can be described thus: HepG2 liver cancer cell viability effects, profiling panel, resazurin fluorescence, 24 h, PK04 Diversity Set (AID 1172). Note: test concentration not given here. The settings on record: higher = more signal. Background: Alamar Blue is a resazurin reagent that responds to reducing activity.
A short description of experiment [2]: basal S. cerevisiae growth modulation, no modifier, primary screen, OD600, strain BY4716, 24 h, basal condition (AID 1173). Particulars: OD600, 24 h, higher = more signal, called active from +8 up or from −8 down.
Experiment [3] in a line: MM1S myeloma cell viability, profiling panel, resazurin fluorescence, basal, 24 h, PK04 Diversity Set (AID 1174). Note: test concentration not given here. The settings on record: higher = more signal, called active from +8 up or from −8 down.
Experiment [4] addresses Dihydroorotate dehydrogenase (quinone), mitochondrial (Plasmodium falciparum (isolate 3D7)) (UniProt Q08210). Put plainly: PfDHODH enzyme inhibitors, primary screen, biochemical, C-terminal His tag, absorbance 600 nm (AID 1175).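 Note: recombinant parasite enzyme with a five histidine tag at its C terminus; test concentration not given here.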 Particulars: DCIP absorbance 600 nm, higher = more signal, called active from +8 up or from −8 down.
Experiment [5] is described as follows: P. aeruginosa biofilm formation inhibitors, primary screen, strain PAO1, LB-PBS medium, absorbance 600 nm (AID 1176). Note: test concentration not given here. Particulars: P. aeruginosa PAO1 growth/biofilm, A600, 12 h; higher = more signal.
Experiment [6] is described as follows: S. cerevisiae RM11-1a growth modifiers, primary screen, strain RM11-1a, OD600, basal, 24 h (AID 1177).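 Note: cultures grown under basal conditions with no added stressor; test concentration not given here.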 Particulars: OD600, 24 h, higher = more signal, called active from +8 up or from −8 down.
The nature of experiment [7]: E. coli acrAB mutant growth effects, primary screen, E. coli filamentation inducers, strain DRC39, OD650, 24 h (AID 1178).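 Note: growth measured as culture turbidity by optical density at 650 nm; test concentration not given here.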 Particulars: higher = more signal, called active from +8 up or from −8 down.
Experiment [8] in a line: E. coli acrAB mutant growth effects, primary screen, E. coli filamentation inducers, strain DRC39, OD650, 48 h (AID 1179).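 Note: screen aims at cell division blockers that make cells filament.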 The settings on record: E. coli DRC39 delta-acrAB growth, higher = more signal, called active from +8 up or from −8 down.
Experiment [9] can be described thus: RPMI8226 myeloma cell viability, profiling panel, resazurin fluorescence, basal, 24 h, PK04 Diversity Set (AID 1180).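 Note: RPMI8826 multiple myeloma cell line at 5000 cells per well; test concentration not given here.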 The settings on record: higher = more signal.
The target in experiment [10] is E3 ubiquitin-protein ligase XIAP (Homo sapiens) (UniProt P98170). The experiment is described as follows: XIAP binders, primary screen, biophysical, small-molecule microarray, fluorescence 635 nm (AID 1181).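 Note: score merges 667 nm emission and signal to noise over triplicate slides.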 The settings on record: small-molecule microarray binding, higher = more signal.
Chain of E3 ubiquitin-protein ligase XIAP (Homo sapiens) (P98170 whole entry, looked up): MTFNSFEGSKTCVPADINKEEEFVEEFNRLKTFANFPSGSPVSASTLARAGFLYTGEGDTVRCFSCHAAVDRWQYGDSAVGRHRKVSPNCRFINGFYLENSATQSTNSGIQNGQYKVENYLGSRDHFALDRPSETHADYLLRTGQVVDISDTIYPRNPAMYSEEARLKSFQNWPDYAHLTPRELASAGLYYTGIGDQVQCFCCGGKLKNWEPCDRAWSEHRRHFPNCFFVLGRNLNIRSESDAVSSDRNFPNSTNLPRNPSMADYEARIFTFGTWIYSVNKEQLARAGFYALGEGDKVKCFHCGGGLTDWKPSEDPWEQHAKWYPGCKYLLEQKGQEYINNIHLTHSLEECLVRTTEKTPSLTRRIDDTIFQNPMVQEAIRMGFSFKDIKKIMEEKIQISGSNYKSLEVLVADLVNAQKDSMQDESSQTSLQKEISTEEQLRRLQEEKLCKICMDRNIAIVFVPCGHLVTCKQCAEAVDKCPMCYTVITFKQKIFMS

The source made the active and inactive calls. Unless noted, the rule behind the calls is not given here.

Chain of Dihydroorotate dehydrogenase (quinone), mitochondrial (Plasmodium falciparum (isolate 3D7)) (Q08210 whole entry, looked up): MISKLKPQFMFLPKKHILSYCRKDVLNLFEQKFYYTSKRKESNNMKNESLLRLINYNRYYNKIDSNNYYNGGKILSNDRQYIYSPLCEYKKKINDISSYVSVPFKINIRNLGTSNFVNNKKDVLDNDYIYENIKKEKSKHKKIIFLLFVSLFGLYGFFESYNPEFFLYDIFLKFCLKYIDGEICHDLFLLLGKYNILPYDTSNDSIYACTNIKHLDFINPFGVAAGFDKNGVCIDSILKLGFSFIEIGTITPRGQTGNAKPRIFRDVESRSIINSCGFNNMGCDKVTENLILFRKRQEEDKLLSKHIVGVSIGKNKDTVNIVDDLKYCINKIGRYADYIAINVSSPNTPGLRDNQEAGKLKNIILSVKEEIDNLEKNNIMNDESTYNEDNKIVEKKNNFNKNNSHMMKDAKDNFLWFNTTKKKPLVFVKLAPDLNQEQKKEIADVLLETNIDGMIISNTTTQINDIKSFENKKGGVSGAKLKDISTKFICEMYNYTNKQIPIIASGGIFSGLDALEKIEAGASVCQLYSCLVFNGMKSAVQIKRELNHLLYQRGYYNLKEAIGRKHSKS

Consider `CS(=O)(=O)CCOC(=O)C1=CC(CCCO)=CC(c2ccc(CN3CCCC3)cc2)N(Cc2cccc(OC(F)(F)F)c2)C=C1C(=O)OCCS(C)(=O)=O` (stereo not given), for which the z-score in experiment [1] was -0.207; in experiment [2], -3.9 (inactive); in [3], -0.527 (inactive); in experiment [5], 1.24 (inactive); in [6], 1.01 (inactive); in experiment [7] it was 0.669 (inactive). Moreover, the z-score in experiment [8] is 0.399 (inactive); in experiment [9] it was 0.0703. For the same molecule, the figures for the composite z-score in [4] and in experiment [10] were -1.03 (inactive) and -0.24, respectively.
On to `CC(C)N1CC=CC23O[C@@H]4C=CCOC(=O)[C@@H]4[C@H]2C(=O)N(CCCCCO)[C@@H]3C1=O` (stereo not given in full), for which the z-score in experiment [1] is 0.413; in experiment [2], -0.746 (inactive); in experiment [3], 1.27 (inactive); in [5], 0.897 (inactive); in experiment [6], -1.06 (inactive); in experiment [7], 0.319 (inactive). Also, the values for the z-score in [8] and in [9] were -0.134 (inactive) and 0.888, respectively. Besides, the composite z-score is -1.85 (inactive) in [4] and -0.216 in [10].
For the molecule `COC(=O)[C@@]1(Cc2ccc(OC)cc2)[C@H]2c3cc(C(=O)N4CCCC4)n(CCCNc4ncc(C(F)(F)F)cc4Cl)c3C[C@H]2CN1C(=O)c1ccccc1`, the z-score in [1] was 0.808; in experiment [2] it was 1.01 (inactive); in [3], -1.12 (inactive); in experiment [5], -0.0982 (inactive); in experiment [6] it was 0.398 (inactive); in experiment [7], -0.0379 (inactive). The z-score in experiment [8] was -0.816 (inactive); in experiment [9], -2.67. Moreover, the composite z-score in [4] is -0.199 (inactive); in experiment [10], 0.0986.
Consider `CCOC(=O)C1=CC[C@@H](c2ccccc2)N(S(=O)(=O)c2ccc(C)cc2)[C@H]1c1ccc(CC)cc1`, for which the z-score in experiment [1] was 0.963; in experiment [2] it was 1.82 (inactive); in experiment [3] it was -0.342 (inactive); in experiment [5] it was 0.806 (inactive); in experiment [6] it was 1.25 (inactive); in experiment [7], -0.692 (inactive). In addition, the z-score in experiment [8] was 0.629 (inactive); in [9] it was -0.224. The figures for the composite z-score in experiment [4] and in [10] were 0.207 (inactive) and -0.11, respectively.
As for `COC(=O)[C@@]1(Cc2ccc(OC)cc2)[C@H]2c3cc(C(=O)N4CCCC4)n(CCc4ccc(O)c(O)c4)c3C[C@H]2CN1C(=O)c1ccccc1`, the z-score in experiment [1] was -1.37; in [2], 1.04 (inactive); in experiment [3] it was -1.79 (inactive); in experiment [5], 2.16 (inactive); in experiment [6], 0.397 (inactive); in experiment [7] it was -0.215 (inactive). Moreover, the z-score in [8] was -0.163 (inactive); in experiment [9], -1.33. Further, the values for the composite z-score in experiment [4] and in [10] were -0.487 (inactive) and 0.0517, respectively.
Regarding `COCCOC(=O)N1C(=O)[C@@]2(c3cc(C#CC4(O)CCCCCC4)ccc31)[C@H](C(=O)Nc1nc3ccccc3s1)[C@H]1C(=O)O[C@H](c3ccccc3)[C@H](c3ccccc3)N1[C@@H]2c1ccccc1OCCO`, the z-score in experiment [1] is 0.709; in experiment [2] it was 0.504 (inactive); in experiment [3], -1.15 (inactive); in experiment [5], 0.249 (inactive); in experiment [6], 1.78 (inactive); in experiment [7], -0.632 (inactive). The figures for the z-score in experiment [8] and in experiment [9] were 0.635 (inactive) and -0.435, respectively. Besides, the composite z-score in experiment [4] is -0.747 (inactive); in [10] it was -0.0118.
In the case of `NC(=O)[C@@H]1[C@H]2C(=O)O[C@H](c3ccccc3)[C@H](c3ccccc3)N2[C@H](c2ccc(OCCO)cc2)[C@@]12C(=O)Nc1ccc(C#CC3=CCCCC3)cc12`, the z-score in experiment [1] is -1.67; in experiment [2] it was 0.193 (inactive); in experiment [3], -7.44 (inactive); in experiment [5], 1.82 (inactive); in experiment [6], 0.657 (inactive); in experiment [7], -0.0159 (inactive). Also, the z-score in [8] was -0.668 (inactive); in [9] it was -6.82. In addition, the composite z-score in experiment [4] is 0.207 (inactive); in experiment [10], 0.543.
For `C#CCN(C/C=C/c1ccccc1)[C@H](CO)c1ccccc1`, the z-score is -0.832 in experiment [1]; -16.9 (active) in experiment [2]; -1.19 (inactive) in experiment [3]; -0.128 (inactive) in experiment [5]; -1.31 (inactive) in experiment [6]; -0.338 (inactive) in [7]. For the same molecule, the z-score is -1.7 (inactive) in [8] and -1.45 in [9]. Besides, the composite z-score in experiment [4] was 0.716 (inactive); in experiment [10], -0.167.
As for `CC(=O)Nc1cc(Br)ccc1C(=O)NCc1ccccc1`, the z-score in [1] was 0.184; in experiment [2] it was -8.91 (active); in [3] it was -0.292 (inactive); in experiment [5], -0.131 (inactive); in [6], -0.294 (inactive); in [7] it was 0.0344 (inactive). Further, the z-score was -0.785 (inactive) in experiment [8] and -0.108 in [9]. Besides, the composite z-score in experiment [4] is 0.663 (inactive); in experiment [10], -0.157.
With `COC(=O)c1c(CC[C@@H](CO)NC(=O)N[C@H](Cc2ccccc2)Cn2cc(-c3ccccn3)nn2)oc(C(C)=O)c1C(=O)OC`, the z-score in experiment [1] was -1.62; in [2], -0.295 (inactive); in experiment [3], -1.13 (inactive); in experiment [5], -0.0149 (inactive); in experiment [6], -0.559 (inactive); in [7] it was -0.347 (inactive). For the same molecule, the z-score was -0.793 (inactive) in [8] and -0.857 in experiment [9]. The values for the composite z-score in experiment [4] and in [10] were 0.0502 (inactive) and -0.135, respectively.
Take `O=c1cccc(-c2ccccc2Cl)o1`: the z-score was -0.611 in experiment [1]; -2.25 (inactive) in [2]; -0.111 (inactive) in experiment [3]; -0.0043 (inactive) in experiment [5]; -0.234 (inactive) in experiment [6]; -0.366 (inactive) in experiment [7]. Besides, the z-score is -0.608 (inactive) in experiment [8] and -0.698 in experiment [9]. For the same molecule, the composite z-score in experiment [4] is -0.316 (inactive); in [10], -0.0999.
Take `C=C(CCCC)/C(=C/C[C@H](OC(C)=O)c1ccc(OCCO)cc1)c1cnc2ccccc2c1`: the z-score in experiment [1] was 0.846; in experiment [2] it was -0.0576 (inactive); in [3] it was -1.42 (inactive); in experiment [5], 0.403 (inactive); in experiment [6], -0.476 (inactive); in experiment [7], 0.187 (inactive). In addition, the z-score in [8] was 0.225 (inactive); in [9] it was 0.228. Besides, the composite z-score in [4] was -3.75 (inactive); in [10], -0.312.
